VACV mCherry inh: vaccinia inhibition (mCherry reporter) | actives 0.63% (n = 310,000) | Vaccinia virus mCherry reporter infection, fluorescence | Potency, µM (series often up to 36.5 µM), for inactives: top-dose activity change, negative = inhibition, most hits filed as inhibitors | AID 720579; calls by dose curve; tested in A549 cells; note: potency is the fitted concentration of half-maximal effect; nearly all actives have a fitted effect of over 35% in size
VACV Venus inh: inhibitors of vaccinia virus (Venus reporter). Vaccinia virus Venus reporter expression, fluorescence. Potency, µM (series often up to 36.5 µM), for the others: top-dose activity change, negative = inhibition, hits mostly inhibitors. actives 0.46% (n = 330,000); calls by dose curve; tested in A549 cells; note: potency is the fitted concentration of half-maximal effect; nearly all actives have a fitted effect of over 30% in size
HCV inhibitor: blocks hepatitis C virus; Huh7.5.1 HCVcc-Cre infection, luciferase reporter, 44 h; Potency, µM (doses to about 41.8 µM), without a hit: top-dose activity change, negative = inhibition, usual class: inhibitors; actives 3.4% (n = 340,000); AID 651820; note: potency is the fitted concentration of half-maximal effect
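A cell-based infection assay in which seeded cells (1,000 per well) receive test compound after 4 h, are inoculated with HCVcc-Cre at approximately 0.5 moi, and are incubated 44 h before luminescence detection.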
Sm TGR inh: inhibitors of Schistosoma mansoni thioredoxin glutathione reductase | Q962Y6 | purified TGR, DTNB reduction, TNB absorbance 405 nm | Potency, µM (titrated, usually from 114 µM), without a hit: at the highest dose activity change, negative = inhibition, actives largely listed as inhibitors | actives 3% (n = 360,000) | AID 485364; note: potency is the fitted concentration of half-maximal effect; nearly all actives have a fitted effect of over 60% in size
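TGR 20 nM + NADPH 100 uM (dispensed conc.), cpd preinc 15 min RT; start with NADPH (500 uM addition) then DTNB (15 mM addition). Kinetic TNB absorbance, 405 nm filter. Four-parameter Hill fit across titration.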
FMDV antiviral: antivirals against foot and mouth disease virus; FMDV antiviral cell-based qHTS; Potency, µM (highest dose often 57.9 µM), inactives show top-dose activity change, negative = inhibition, most hits filed as inhibitors; actives 1.2% (n = 410,000); calls by dose curve; tested in HEK293T cells; note: read-out not given here; potency is the fitted concentration of half-maximal effect; nearly all actives have a fitted effect of over 45% in size
HCMV antiviral: human cytomegalovirus inhibition; HFF cells, HCMV-luciferase reporter, 72 h; stronger effect = lower value; activity change, negative = inhibition, % at 57.5 µM; actives 4.5% (n = 410,000); in the data active = activity change below about -60%; inconclusive = no clear call, values can overlap the other calls; inactive = above about -39%
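Human foreskin fibroblasts infected with luciferase-reporter HCMV at MOI 1 PFU/cell, compounds at two doses. Luciferase measured 72 h post infection; normalized to buffer-only basal and Salinomycin (10uM) controls.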
* = called active by the depositor; i = inactive; ? = inconclusive; nt = no result shown; [ ] = remark or other dose. Compounds with a hit are over-represented: about 9.3% of the library has one in this group of screens. Unless noted, calls come from the whole dose curve; as a rule, active = well fitted curve in the direction sought with a large enough effect; inconclusive = small, poorly fitted or top-dose-only effect, or another doubt; inactive = no such curve, though single readings can be large; an effect the other way counts as inactive or inconclusive. % is set by controls: 0 for no effect and ±100 for the full control effect.

SMILES	VACV mCherry inh	VACV Venus inh	HCV inhibitor	Sm TGR inh	FMDV antiviral	HCMV antiviral
Cc1ccn2c(Nc3ccccc3)c(-c3ccccn3)nc2c1	2.2µM*	-14%	8.9µM*	-1%	-26%	0
CCOCCCNC(=O)C(c1ccc(Cl)cc1)N(Cc1ccc2c(c1)OCO2)C(=O)c1ccccc1O (configuration not stated)	-10%	-12%	nt	-6%	56%	2
Cc1ccc(-c2csc3ncn(-n4c(C)ccc4C)c(=O)c23)o1	nt	-15%	-21%	6.3µM*	-22%	28
CCC1CN(C(=O)NCc2ccccc2)c2cc(C)ccc2O1 (configuration not stated)	-3%	-4%	-10%	2%	-3%	?
CCC1(C)OCC(Cn2c3ccccc3c3ccccc32)O1 (configuration not stated)	nt	nt	-7%	0%	nt	nt
CCN1C(C(=O)c2ccccc2)=C(OC(=O)COc2ccc(OC)cc2)c2ccccc2S1(=O)=O	-27%	-24%	nt	11µM*	-11%	?
O=C(COC(=O)/C=C/c1ccc([N+](=O)[O-])cc1)NCC1CCCO1 (configuration not stated)	-6%	-15%	-4%	-6%	-10%	51
CC(C)Cc1nc2oc3c(Cl)ncnc3c2c2c1CCC2	-4%	-3%	4.5µM*	-31%	1%	-96*
CN=CC1=C(O)c2ccccc2C1=O	i	-6%	2%	-17%	54%	22
CCOC(=O)CC1(C)SC(NC(C)=O)=NN1C(C)=O (configuration not stated)	nt	nt	2%	-15%	3%	-4
COc1ccc(CCNC(=O)C(=O)NCC(c2ccco2)S(=O)(=O)c2ccccc2)cc1OC (configuration not stated)	i	-7%	nt	13µM*	?	42
Cc1cc2nc(C3CCCCC3)c(Cc3cccc(F)c3)n2c(C)c1Br	-5%	0%	nt	nt	-12%	-27
Cc1ccc(N2C(=O)c3ccc(C(=O)N4CCN(c5ccc(C)c(C)c5)CC4)cc3C2=O)cc1	i	0%	19%	-4%	-16%	-70*
COc1ccc2[nH]c3c(c2c1)CCN(C(=O)c1cccc(Cl)c1)C3c1ccc(F)cc1 (configuration not stated)	?	4%	nt	2%	-15%	-73*
CCO[C@@H]1OC(C(=O)NCc2ccccc2)=C[C@H](c2ccc3c(c2)OCO3)[C@H]1CCCO	-13%	-17%	14%	-1%	3%	-9
O=C(Nc1ccccc1)c1ccc(Br)o1	i	-3%	-12%	4%	63%	-62*
O=C(Nc1ccc(N2CCCC2)cc1)c1cc(Br)ccc1Cl	?	?	?	2%	3%	10
CCn1c(SCC(=O)Nc2sc3c(c2C#N)CCCC3)nnc1-c1ccco1	i	-10%	?	?	-23%	2
CCOc1ccc(CCNC(=O)CCCN2C(=O)c3ccccc3C2=O)cc1OCC	nt	nt	?	9%	-6%	7
O=C1/C(=C/c2cccnc2)SC(=S)N1N1CCOCC1	nt	nt	-2%	2.8µM*	-15%	-6
N#C/C(=C/c1ccc(N2CCOCC2)o1)c1ccc(Cl)cc1	-15%	17%	-13%	1µM*	nt	82
O=S(=O)(NCCc1cn2ccsc2n1)c1ccc(Cl)cc1	-11%	-10%	nt	35µM*	16%	-28
CC(=O)Nc1ccc(NC(=O)CN(c2cccc(C(C)=O)c2)S(C)(=O)=O)cc1	-5%	-13%	14%	-9%	-4%	4
COC(=O)c1[nH]c2ccccc2c1NC(=O)c1ccccc1F	nt	nt	13µM*	-2%	-6%	6
CC(=O)C1=C(c2ccccc2)N(C(C)=O)n2c(nnc2C2CCCCC2)S1	-13%[7.34 µM]	-6%[7.34 µM]	nt	5%	-27%	-95*
COc1ccc(N2CCN(CCCNC(=O)c3cc(Nc4ccccc4OC)nc4ccccc34)CC2)cc1	?	-28%	nt	-6%	?	?
O=C(NCC1(N2CCOCC2)CCCCC1)c1cnn(-c2nccc(-c3ccco3)n2)c1C1CC1	-7%	0%	nt	nt	3%	nt
